Hit rate of the full screen: of about 310,000 compounds, about 14,000 (4.5%) showed an effect of 50% or more. Effects have a minus sign here. The list comes from a sample in which strong results are over-represented; it also holds similar structures and randomly drawn compounds.
Target: human ether-à-go-go-related gene (hERG) potassium channel (human, UniProt Q12809)
Assay: primary screen, population patch clamp on CHO cells stably expressing hERG; higher = less effect of the substance
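Note: peak tail current of the secondary pulse compared with the same well before compound.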

Chain of human ether-à-go-go-related gene (hERG) potassium channel (Q12809 whole entry, looked up): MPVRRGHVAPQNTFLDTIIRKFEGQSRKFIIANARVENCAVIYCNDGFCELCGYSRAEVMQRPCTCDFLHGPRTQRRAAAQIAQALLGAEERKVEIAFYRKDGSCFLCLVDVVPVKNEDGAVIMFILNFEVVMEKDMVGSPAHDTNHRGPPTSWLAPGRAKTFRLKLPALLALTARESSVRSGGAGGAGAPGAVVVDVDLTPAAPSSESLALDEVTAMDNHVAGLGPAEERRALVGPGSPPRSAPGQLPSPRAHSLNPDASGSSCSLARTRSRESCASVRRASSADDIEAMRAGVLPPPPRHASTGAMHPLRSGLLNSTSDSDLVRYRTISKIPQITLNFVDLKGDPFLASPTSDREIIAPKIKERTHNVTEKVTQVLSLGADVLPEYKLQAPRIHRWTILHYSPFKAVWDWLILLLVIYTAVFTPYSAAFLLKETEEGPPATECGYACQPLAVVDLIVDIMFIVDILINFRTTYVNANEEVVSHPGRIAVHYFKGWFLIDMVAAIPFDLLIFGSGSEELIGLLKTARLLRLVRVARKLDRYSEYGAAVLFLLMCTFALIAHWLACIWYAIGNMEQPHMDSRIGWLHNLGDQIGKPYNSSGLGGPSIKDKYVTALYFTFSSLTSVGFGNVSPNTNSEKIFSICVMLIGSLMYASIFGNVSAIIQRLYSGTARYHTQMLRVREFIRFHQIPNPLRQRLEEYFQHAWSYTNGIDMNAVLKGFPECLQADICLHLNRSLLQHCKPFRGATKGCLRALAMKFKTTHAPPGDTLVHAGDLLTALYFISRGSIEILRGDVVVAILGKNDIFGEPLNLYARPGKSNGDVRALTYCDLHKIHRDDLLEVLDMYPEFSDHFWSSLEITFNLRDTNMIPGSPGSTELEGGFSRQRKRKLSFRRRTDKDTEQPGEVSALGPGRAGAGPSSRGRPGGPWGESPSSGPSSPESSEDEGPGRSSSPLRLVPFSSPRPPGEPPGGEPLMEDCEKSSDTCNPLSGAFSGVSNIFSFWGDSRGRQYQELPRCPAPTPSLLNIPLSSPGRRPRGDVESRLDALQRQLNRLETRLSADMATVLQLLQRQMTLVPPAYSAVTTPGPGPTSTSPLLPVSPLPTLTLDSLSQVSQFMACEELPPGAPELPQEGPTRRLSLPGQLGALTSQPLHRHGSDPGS

Row | SMILES | hERG current change (%, negative = inhibition) at 10uM [%]
1 | CCCCNC(=O)[C@H]1N2C(=O)c3c(ccc(OC)c3OC)C2SC1(C)C (stereo partly shown) | 12.8
2 | CCCCn1c(N)c(N(CC(C)C)C(=O)c2cc(C)oc2C)c(=O)[nH]c1=O | 8.94
3 | CCOC(=O)c1ccc(-n2c(CN3CCC(C(N)=O)CC3)nc3ccc([N+](=O)[O-])cc3c2=O)cc1 | -27.3
4 | Cc1nnc(NC(=O)c2cccc(F)c2)s1 | 4.08
5 | Cc1nc2c(-c3ccccc3)c(C)nn2c(C)c1CCC(=O)NCc1ccco1 | -29.9
6 | O=C1CC2(CCN(C(=O)COc3ccc(Cl)cc3)CC2)Oc2ccccc21 | -85.8
7 | CCOC(=O)C1=C(N)Oc2cc(C)[nH]c(=O)c2C1c1ccncc1 (stereo not shown) | 11.9
8 | COCCn1nnnc1CN1CCC(C)CC1 | -2.19
9 | Cc1cc(C)c(NC(=O)NC(=O)c2ccc(F)cc2)c(C)n1 | -0.738
10 | CCOC(=O)C1C(=O)NC(c2ccccc2)=NC1c1ccc(OC)cc1 (stereo not shown) | -12.2
11 | CSc1cccc(NC(=O)N2CCN(C)CC2)c1 | -31.1
12 | COc1cccc(-c2cccc(NC(=O)C3CCN(Cc4ccon4)CC3)c2)c1 | -27.8
13 | O=C(NCc1ccc2c(c1)OCO2)C1CCCN(C(=O)c2ccc(Cl)cc2)C1 (stereo not shown) | -34.4
14 | O=[N+]([O-])c1ccc2c(c1)ncn2-c1ccccc1 | -21.6
15 | Nc1nc(-c2ccc(Cl)cc2)cn1N | -2.98
16 | N/C(=N\OC(=O)N1CCOCC1)c1ccc(Br)cc1 | 17.6
17 | Cc1ccc(Cn2c(=N)c(C(=O)NCC3CCCO3)cc3c(=O)n4cccc(C)c4nc32)cc1 (stereo not shown) | -81.5
18 | CC(=O)c1cc(CN2CCN(C3CCCCC3)C(CCO)C2)cs1 (stereo not shown) | -17.2
19 | COc1ccc(S(=O)(=O)Nc2ccc(S(=O)(=O)NCC3CCCO3)cc2)cc1 (stereo not shown) | 6.4
20 | Cc1nc2c(-c3ccc(F)cc3)c(C)nn2c(C)c1CCC(=O)Nc1ccccc1 | 0.666
21 | Clc1nc(CN2CCCCC2)nc2sc3c(c12)CCC3 | -33.6
22 | CCOc1ccc(C(=O)NCC(=O)N2CC=C(c3ccccc3)CC2)cc1OCC | -62.9

Row | SMILES | hERG current change (%, negative = inhibition) at 10uM [%]
23 | N#Cc1ccc(C(=O)Nc2ccc([N+](=O)[O-])cc2)c(F)c1 | 4.42
24 | O=C(NCC1CCCN(Cc2ccc3nonc3c2)C1)c1ccc(F)cc1 (stereo not shown) | -60.8
25 | Cc1ccc(N=Cc2ccc(O)cc2O)cc1F | 20.6
26 | COc1ccc(CN2CCN(Cc3ccon3)CC2CCO)c(C)c1C (stereo not shown) | -37.3
27 | Cc1cccc2cc(CN(CC3CCCO3)C(=S)Nc3ccccc3)c(=O)[nH]c12 (stereo not shown) | 2.39
28 | O=C(c1cccc([N+](=O)[O-])c1)c1ccc2c(c1)OCCOCCOCCO2 | -52.8
29 | CC(C)[C@@H](N)C(=O)N/N=C/c1ccc2nccnc2c1.Cl | 17.1
30 | O=C(CCCOc1ccccc1)Nc1ccc(Cl)cn1 | -3.18
31 | Cc1cc(=O)[nH]c(Nc2ccc(Cl)cc2)n1 | 15
32 | NC(=O)C1(N2CCCCC2)CCN(CC(=O)Nc2ccc(Oc3ccccc3)cc2)CC1 | -67.8
33 | Cn1c(-c2ccc(F)cc2)cnc1NCc1ccc(C#N)cc1 | -73.7
34 | CCCCn1c(C)cc2cc(O)ccc21 | -16.8
35 | CCCn1cc(C(=O)OCC)c(=O)c2cc(F)c(F)cc21 | 2.11
36 | O=C(Nc1ccccc1)c1ccc(NCC2CCCO2)c([N+](=O)[O-])c1 (stereo not shown) | -2.42
37 | COCCNc1nc(SC)nc2sc3c(c12)CCN(C)C3 | -71.2
38 | Cc1c[n+](CC(=O)c2ccccc2)cs1.[Br-] | 22
39 | CCCN1C2CCCC1CC(NC(=O)c1cccc([N+](=O)[O-])c1)C2 (stereo not shown) | -36.8
40 | O=C(NCc1ccc(F)cc1Cl)C1CCN(S(=O)(=O)N2CCC3(CC2)OCCO3)CC1 | -13.9
41 | O=C(N/N=C/c1ccc(O)cc1)c1ccc(COc2cc(Cl)ccc2Cl)o1 | 7.07
42 | CN(C1CCCCC1)S(=O)(=O)c1cccc(C(=O)OCC(=O)NC2CCCc3ccccc32)c1 (stereo not shown) | -13.9
43 | O=C(c1ccc(C(F)(F)F)cc1)C1CCCN(C(=O)CCc2cnccn2)C1 (stereo not shown) | -15.1
44 | COc1cccc(-c2noc(Cn3nc(C)c([N+](=O)[O-])c3C)n2)c1 | -6.89

Row | SMILES | hERG current change (%, negative = inhibition) at 10uM [%]
45 | CCc1ccc2ncc(C(=O)c3ccccc3)c(N3CCOCC3)c2c1 | -45.7
46 | Cn1c(=NC(=O)C2CC2)sc2cc(F)cc(F)c21 | -12.3
47 | O=[N+]([O-])c1ccc(Cl)cc1CNc1ccc(F)c(F)c1 | 0.95
48 | CCO[C@@H]1OC(C(=O)NCc2nc3ccccc3[nH]2)=C[C@H](c2ccc(C(F)(F)F)cc2)[C@H]1CCCO | -3.34
49 | Cc1[nH]c2ccccc2c1CN1CCc2ccccc2C1 | -12.9
50 | CCN(C(=O)CSc1nc2ccc([N+](=O)[O-])cc2s1)C1CCS(=O)(=O)C1 (stereo not shown) | -61.8
51 | COc1ccc([C@H]2CC(=O)C=C(c3cccc(C#N)c3)C2)cc1 | -72.3
52 | C/C(O)=C/c1nc2ccccc2[nH]c1=O | -5.26
53 | Cc1noc(C)c1CSCC(=O)Nc1cc(S(C)(=O)=O)ccc1Cl | 0.564
54 | COC(=O)c1ccc(NC(=O)CCc2nnc3ccc(N4CCC5(CC4)OCCO5)nn23)cc1 | 10.1
55 | O=C(Nc1cccc(O)c1)C1CC(c2c(F)cccc2Cl)=NO1 (stereo not shown) | -15.6
56 | COc1cc(NC(=O)CN(C)S(=O)(=O)c2ccc3c(c2)CCC(=O)N3)cc(OC)c1 | -23.9
57 | CCOC(=O)C1CCCN(CCC(=O)Nc2ccccc2)C1.Cl (stereo not shown) | -9.04
58 | COc1ccccc1NS(=O)(=O)c1cccc(N=C2N=C(N)c3ccccc32)c1 | 11.7
59 | COc1ccc(CCNCC(O)COc2cccc(C(C)=O)c2)cc1OC.O=C(O)C(=O)O (stereo not shown) | -0.028
60 | Nc1cc(N2CCCCC2)c(Cl)cc1[N+](=O)[O-] | -10.8
61 | Oc1ccc(-c2nnc(Nc3cccc(O)c3)c3ccccc23)cc1 | -7.99
62 | CCCC(=O)Nc1ccc2c(c1)nc(CN1CCCC1)n2C | 11.7
63 | CCOC(=O)C1=C(N)OC2=C(C(=O)CCC2)C1c1ccc(C)s1 (stereo not shown) | -54.3
64 | CCOC(=O)C(C(=O)Nc1cccc(C)c1)C1CCCCC1 (stereo not shown) | -6.99
65 | Cc1cc(=O)[nH]c(N/N=C/c2c(C)oc3ccccc23)n1 | -0.943
66 | CCOC(=O)CCc1c(C(=O)OCC)[nH]c(CC)c1C(=O)OCc1ccccc1 | -17.2

Row | SMILES | hERG current change (%, negative = inhibition) at 10uM [%]
67 | COc1ccc(Cn2nnc3c(=O)[nH]c(C4CCCN(C(=O)c5ccccc5)C4)nc32)cc1 (stereo not shown) | -22.5
68 | C/C(=N\NC(=S)NC(C)C)c1ccc2c(c1)OCCO2 | -63.6
69 | CCc1nnc(NC(=O)CSc2nnc3ncccn23)s1 | 19.2
70 | COc1ccc(-n2nc(C(=O)NCC(=O)NCCN(C)C)c3ccccc3c2=O)cc1 | 10.7
71 | N#Cc1c(-c2ccccc2)c(-c2ccccc2)nn(CC(=O)NNC(=O)Nc2ccc(Cl)c(Cl)c2)c1=O | -1.35
72 | Cc1ccsc1C(=O)C1CCCN(Cc2cc(F)ccc2-n2cccn2)C1 (stereo not shown) | -82.9
73 | O=C(c1ccc(CN2CCOCC2)cc1)N1CCN(c2ccccc2F)CC1 | -3.33
74 | Cc1cccc(N2CC(O)(c3cccs3)[N+]3=C2CCCC3)c1.[Br-] (stereo not shown) | -12.3
75 | Cc1cccnc1NC(=O)CN1C(=O)NC(C)(c2ccc3ccccc3c2)C1=O (stereo not shown) | -14
76 | COc1ccc(CC(=O)Oc2ccc(C)cc2Br)cc1OC | 3.25
77 | CN1CCc2c(sc3c2c(NCc2ccco2)nc2nnnn23)C1 | -71.8
78 | Cc1ccc(S(=O)(=O)c2c(N)n(CCCN(C)C)c3nc4ccccc4nc23)cc1 | -59
79 | Fc1cccc(CN2CCC(Cc3ccccc3)CC2)c1 | 5.12
80 | COc1ccc(N2CCN(C(=O)C3CCN(S(=O)(=O)c4ccc(C)cc4)CC3)CC2)cc1 | -10.2
81 | CCc1n[nH]c(=S)n1N=C1CCC(C)CC1 (stereo not shown) | 19.1
82 | CCOC(=O)c1sc(N(Cc2ccccc2)C(=O)CN2C(=O)CN(C)C2=O)nc1C | -59
83 | O=C(CSc1nc(-c2cccs2)nc2ccccc12)NC1CCS(=O)(=O)C1 (stereo not shown) | 6.45
84 | CCOC(=O)CN1C(=O)N[C@@H](c2cccc(C(F)(F)F)c2)C(C(C)=O)=C1C | 11.8
85 | COc1cccc(CNC(=O)CCC2CCCN(Cc3ccc4c(c3)CCO4)C2)c1 (stereo not shown) | -33.6
86 | CC(C)(C)C(=O)N1CCN(c2ccnc3cc(Cl)ccc23)CC1 | -73.9
87 | CC(C)c1ccc(S(=O)(=O)N(C)C2(C)CCS(=O)(=O)C2)cc1 (stereo not shown) | -46.9
88 | CCOC(=O)Cc1csc(NC(=O)C(C)c2ccc([N+](=O)[O-])cc2)n1 (stereo not shown) | -55.9
